In PubChem BioAssay AID1159580 (chemical genetic matrix, 2015):
Out of some 5,500 compounds screened, about 2,000 (36%) were called active. Roughly 18% stayed inconclusive and do not appear here. No stated cut-off is given here; in the data, active means normalized growth mostly below about 0.91 (no sharp cut-off); inconclusive means no clear call, values can overlap the other calls; inactive means mostly above about 0.92. The list shows a part of the results.

Assay: chemical genetic growth profiling, strain panel (AID 1159580);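 further: tested at 20 µM; growth read once vehicle control cultures reached saturation at 30 °C; 1 = growth at the plate median or of vehicle wells; lower values mean less growth of the strain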
Conditions: S. cerevisiae deletion strains, growth OD

Measured: normalized growth

CN(C)C(N)=NCCC[C@H](N)C(=O)O
inactive: locus YAL013W, strain DEP1, active compounds read low 1 | locus YAL040C, strain CLN3, active compounds read low 0.998 | locus YCL061C, strain MRC1 (second series), active compounds read low 1.01 | locus YDR150W, strain NUM1, active compounds read low 0.997 | locus YDR363W, strain ESC2, active compounds read low 1.04 | locus YER002W, strain NOP16, active compounds read low 0.979 | locus YJR075W, strain HOC1, active compounds read low 1.01 | locus YMR307W, strain GAS1, active compounds read low 1.01 | locus YNL128W, strain TEP1, active compounds read low 0.988 | locus YNL175C, strain NOP13, active compounds read low 1 | locus YNL197C, strain WHI3, active compounds read low 1.02 | locus YNL224C, strain SQS1, active compounds read low 0.984 | locus YOR083W, strain WHI5 (second series), active compounds read low 0.988 | locus YPL055C, strain LGE1, active compounds read low 1.03 | locus YPL241C, strain CIN2, active compounds read low 1
